Source: PubChem BioAssay AID686979 (National Center for Advancing Translational Sciences (NCATS), 2013)
Several values for one entry are separate records, joined by “and”; a condition that tells them apart may be missing. Equal entries are not always repeated. The whole screen tested about 420,000 compounds, of which about 50,000 (12%) were called active. Not shown: some 26% with an inconclusive outcome. The call rests on the fitted dose curve; in most records, active means well fitted inhibition curve with a large enough effect; inconclusive means small, poorly fitted or top-dose-only effect; inactive means flat fitted curve, though single readings scatter. For the sample, actives were picked, then their nearest neighbours and some compounds at random. Some compounds were tested as several samples or in several runs, with calls that do not always agree.

Experiment: qHTS for Inhibitors of human tyrosyl-DNA phosphodiesterase 1 (TDP1): qHTS in cells in presence of CPT; further: nearly all actives have a fitted effect of over 55% in size
Details: chicken DT40 Tdp1-/-;hTDP1 cells + 20 nM CPT, ATP luminescence, 48 h; series mostly up to 46.2 µM; activity change, negative = growth inhibition: at the top concentration
Text: Human tyrosyl-DNA phosphodiesterase 1 (TDP1) is a novel repair gene, and we propose to use it as a new target for anticancer drug development. TDP1 is not an essential protein, but under treatment with topoisomerase I poison (camptothecin: CPT), TDP1 works as a critical factor for cell survival. To directly identify novel TDP1 inhibitors active in a cellular environment, we have knocked-out the Tdp1 gene in chicken DT40 cells (Tdp1-/-) and generated a complemented counterpart cells that contains a stable transfection of the human TDP1 gene (Tdp1-/-;hTDP1 cells). For the primary screen, Tdp1-/-;hTDP1 cells will be exposed to small molecules in the presence or absence of CPT, and their growth kinetics will be evaluated after 48 hours by measuring ATP activity. […] The hit compounds will then be evaluated in the presence or absence of CPT using Tdp1-/- cells. […] In tertiary assays, biochemical gel-based assays will be used to assess whether the hit compounds specifically target TDP1. To this end, we have screened this cell line against the MLSMR in two primary screens. In one screen we add CPT and in the other we screen in the absence of CPT; this AID represents the screen where CPT was present. NIH Chemical Genomics Center [NCGC] NIH Molecular Libraries Probe Centers Network [MLPCN] MLPCN Grant: MH095538 Assay Submitter (PI): Yves Pommier, NCI
DT40-hTDP1 cells with 20 nM Camptothecin (add 20 microL of 1 mM CPT stock in 1 L of cell culture medium) were dispensed at 400 cells/5microL/well in tissue culture treated 1536-well white wall/solid bottom assay plates (Greiner Bio-One North America, NC, U.S.A.) using a Multidrop Combi 8 channel dispenser (Thermo Fisher, Waltham, MA, USA). 23 nL compounds and controls were transferred using the pin tool (Kalypsys, San Diego, CA, USA) to the assay plates. The assay plates were then incubated at 37 masculineC for a minimum 48 hr. Three microL of Cell Titer Glo solution was added to the plates and incubated at RT in dark for 30 min. Luminescence was read using ViewLux (Perkin Elmer) with 1 sec exposure slow speed, high gain and 2x binning.
On the % scale 0 is the no-effect control and ±100 the full control effect; potency means the concentration at half of the fitted maximal effect.

| SMILES | activity change, negative = growth inhibition | Potency |
| --- | --- | --- |
| Clc1ccc(-c2nnc(-c3ccccc3)nc2N2CCSCC2)cc1 |  | 16.4 µM (active) |
| COc1cccc(CSc2nc3nc(C)cc(C)n3n2)c1 | -4.29% (inactive) |  |
| Cc1ccc(S(=O)(=O)N2CCOCC2)cc1C(=O)Nc1ccccc1N1CCCC1 | -26.6% (inactive) |  |
| COc1ccc(C2NC(=O)C(=O)/C2=C(\O)c2ccc(Cl)cc2)cc1OC (configuration not stated) | 1.92% (inactive) |  |
| COc1cc(/C=N/NC(=S)Nc2cccnc2)cc(OC)c1O | 0.37% (inactive) |  |
| O=C(CSc1ccc(-c2ccc(-n3cccn3)cc2)nn1)Nc1ccc([N+](=O)[O-])cc1 | 3.07% (inactive) |  |
| O=C(c1ccc(Cn2cc([N+](=O)[O-])cn2)o1)N1CCCC1 | 15.4% (inactive) |  |
| CCS(=O)(=O)N1CCC(N2CCN(c3ccccc3)CC2)CC1 | 3.97% (inactive) |  |
| CC(C)Oc1ccc(C(=O)NCC(=O)Nc2ccc3c(c2)CCC3)cc1 | -21.7% (inactive) |  |
| COc1ccc(CNC(=O)C2CCCC2)cc1 | -6.86% (inactive) |  |
| CCOC(=O)N1CCN(S(=O)(=O)c2ccc(Br)cc2)CC1 | 1.25% (inactive) |  |
| CCCCNC(=O)c1c[nH]c2ccc(S(=O)(=O)Nc3ccc(OCC)cc3)cc2c1=O | -22.1% (inactive) |  |
| CC(=O)Nc1cccc(-c2ccnc3c2CC(C)(C(=O)NCc2ccccc2)O3)c1 (configuration not stated) |  | 0.82 µM (active) |
| COc1cc(C#Cc2ccc3cc(CCCO)oc(=O)c3c2)cc(OC)c1 |  | 0.651 µM (active) |
| COc1ccc(C(=O)COC(=O)CN2C(=O)C3CC=CCC3C2=O)c(OC)c1 (configuration not stated) |  | inactive |
| COc1ccc(-c2cc(C(=O)NC(Cc3c[nH]c4ccccc34)C(=O)O)c(C)o2)cc1OC (configuration not stated) |  | 29.1 µM (active) |
| COc1ccc(C2=NS(=O)(=O)N(C)C(C(=O)N3CCCCC3)=C2)cc1 | -1.91% (inactive) |  |
| O=C(NCC1(N2CCCCC2)CCCCC1)c1ccc(NS(=O)(=O)c2ccc(F)cc2)cc1 | -29.5% (inactive) |  |
| Cc1ccc(C2=NN(C)c3nc4ccccc4n3C2)cc1 |  | 18.4 µM (active) |
| Cc1ccccc1CSCCNC(=O)C1CCN(S(=O)(=O)Cc2ccccc2)CC1 | -2.3% (inactive) |  |
| CC(Oc1cccc(Cl)c1)C(=O)NC1CC(C)(C)NC(C)(C)C1 (configuration not stated) | 3.12% (inactive) |  |
| CN(C)C1CN(Cc2cn(Cc3ccccc3)nn2)S(=O)(=O)C1 (configuration not stated) | -11.9% (inactive) |  |
| Cn1cc(S(=O)(=O)NC(c2ccccc2)c2ccccc2)c(=O)n(C)c1=O | -14.7% (inactive) |  |
| O=C(NNC(=O)c1cc(S(=O)(=O)N2CCCCC2)ccc1Cl)c1ccccc1O |  | 23.1 µM (active) |
| C[C@@H](NC(=O)c1nc[nH]c1C(=O)N1CCN(C(=O)OC(C)(C)C)CC1)c1ccccc1 | -20.9% (inactive) |  |
| CCOC(=O)CCC(NC(=O)c1ccc(CNc2nc3cc(C(F)(F)F)ccc3nc2C(=O)OCC)cc1)C(=O)OCC (configuration not stated) | -2.32% (inactive) |  |

| SMILES | activity change, negative = growth inhibition | Potency |
| --- | --- | --- |
| CCCc1ccc(-c2c(C)sc(NC(=O)c3ccnn3C)c2C#N)cc1 |  | 23.1 µM (active) |
| CN1CCN(S(=O)(=O)c2cccc(C(=O)O)c2)CC1 | 2.72% (inactive) |  |
| CC(C)C1C(=O)N(Cc2cn(CCC3OCCO3)nn2)CCS(=O)(=O)N1Cc1ccc(-c2ccccc2C(F)(F)F)cc1 (configuration not stated) |  | 13 µM (active) |
| COc1cc(CCN=Cc2ccccc2O)c([N+](=O)[O-])cc1OC | 9.53% (inactive) |  |
| CCn1c(Cc2cccs2)nnc1SCC(=O)c1ccc(C)cc1 |  | 11.2 µM (active) |
| CCOc1ccc(CC(=O)NC2CCN(Cc3ccccc3)CC2)cc1 | -11.6% (inactive) |  |
| CCc1cc2c(cc3c(=O)n(CC(=O)NCCc4ccc(OC)c(OC)c4)ncn32)s1 | -23.1% (inactive) |  |
| O=C(COCc1cc(-c2ccc3c(c2)OCO3)on1)N1CCN(c2cccc(Cl)c2)CC1 |  | inactive and 18.4 µM (active) |
| CC1=CCC2C(=O)N(c3cccc(C(=O)NC(C)c4ccccc4)c3)C(=O)C2C1 (configuration not stated) | 7.83% (inactive) |  |
| CCOC(=O)c1c(NC(=S)Nc2ccccc2C)sc2c1CCC2 | -2.49% (inactive) |  |
| O=C(Nc1ccn(Cc2ccccc2)n1)c1cccc(F)c1 | 3.99% (inactive) |  |
| CN(CC(=O)NCc1ccncc1)S(=O)(=O)c1ccc(Br)cc1 | -6.71% (inactive) |  |
| O=C(CSc1nnc(-c2cccs2)n1-c1ccccc1)NCc1ccco1 | 2.07% (inactive) |  |
| CCc1cc2c(cc3c(=O)n(CC(=O)N4CCN(c5cc(Cl)ccc5C)CC4)nc(CC)n32)s1 | 5.07% (inactive) |  |
| O=C(COC(=O)c1ccc(F)cc1)Nc1ccc2c(c1)OCO2 | -13.4% (inactive) |  |
| CCOC(=O)c1ccc(NC(=O)CNC(=O)c2ccco2)cc1 | -0.879% (inactive) |  |
| O=C(NCc1ccco1)c1cccc(-c2ccc3nncn3c2)c1 | -0.594% (inactive) |  |
| Cc1nn(C)c(Oc2ccc(Cl)cc2)c1C=O | -2.66% (inactive) |  |
| Cc1ccc(NC(=O)CN2CCCCC2)c2c1CC(C)(C)O2 | -23.3% (inactive) |  |
| CC(NC(=O)CC1SC(N)=NC1=O)c1ccccc1 (configuration not stated) | -7.27% (inactive) |  |
| CCn1cc(C(=O)NCCC(=O)NCCO)c(=O)c2cc3c(cc21)OCO3 | 4.51% (inactive) |  |
| Cc1ccc2nc(S(=O)(=O)O)[nH]c2c1 | -1.52% (inactive) |  |
| CCOC(=O)c1c(NC(=O)CCl)sc(C(=O)N(CC)CC)c1C |  | 13 µM (active) |
| CN(C(=O)COC(=O)c1cc(=O)[nH]c2ccccc12)C1CCCCC1 | -1.93% (inactive) |  |
| Cc1ccc(NC(=O)COc2ccc(/C=C3/NC(=O)NC3=O)cc2)cc1 | -9.1% (inactive) |  |
| O=C(Nc1ccccc1)O/N=C1\CCCCC1c1ccc([N+](=O)[O-])cc1[N+](=O)[O-] (configuration not stated) | -24% (inactive) |  |
